Whole data set: some 1,800 sequences, median “median log2 fold change of GCK-ALFA target abundance (FLAG IP / Myc IP barcode read proportion)” near 0.14, cut for the lowest 2% near -0.84. The entries come from a sample that favours the lowest values as a whole.
T1: TRAF2, Q12933
T1 chain: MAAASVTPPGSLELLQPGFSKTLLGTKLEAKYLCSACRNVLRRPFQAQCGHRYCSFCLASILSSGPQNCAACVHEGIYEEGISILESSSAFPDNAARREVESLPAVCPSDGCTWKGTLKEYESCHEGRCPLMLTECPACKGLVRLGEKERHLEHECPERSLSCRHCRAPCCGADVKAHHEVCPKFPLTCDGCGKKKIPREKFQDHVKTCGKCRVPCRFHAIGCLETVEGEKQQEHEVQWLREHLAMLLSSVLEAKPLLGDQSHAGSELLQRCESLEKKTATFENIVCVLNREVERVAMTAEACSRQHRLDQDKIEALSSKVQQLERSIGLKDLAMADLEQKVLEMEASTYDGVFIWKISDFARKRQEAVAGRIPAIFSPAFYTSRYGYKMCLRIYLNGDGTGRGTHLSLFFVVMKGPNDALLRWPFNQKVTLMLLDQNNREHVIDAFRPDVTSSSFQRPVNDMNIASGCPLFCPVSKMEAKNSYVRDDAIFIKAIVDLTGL

B1: traf2_out_6_156_2412 (protein)
chain: MVEEILEKALEKVEELIKELAKASEEKKIAYISKIAGTAYRALQELREAGASLEEIEAFAEEFKKRTEELLKEAGLPEDTINLVLSALNAVFDVAIAEAK
B2: traf2_out_11_155_735 (protein)
chain: EEKQKLIQEMNDKIMELFEEARRRALEIARRAAERHPEHREEIEAAIEESKGFSYRSFILEMIRLFRELGLEEEAEELERLLEETQRKASKIVIETEKKL
B3: traf2_out_17_162_1539 (protein)
chain: SPTEERLEELERRLERLEEELKKLKEKSEKLDELSKEEISDLLVEVSELRREALRLAEELRRLAEETGSPRARELEERAERLAEELQRIANKIYKELEKK
B4: traf2_out_11_155_726 (protein)
chain: SKFKEAQNKIVDFNLEVGDELLKKVEEIIKEIEKEDPEVAKKLREVVEKYKKFSNRSAARAAIDLLREEGYEEYAERLEKALEEAQRKMSKKTQEIEKEL
B5: traf2_out_6_3_2520 (protein)
chain: MEESIRRDARTVLENMGITTAEQLKRLVEANVNAVKKLVSRPDVDEADLAGARSVLALTRAMVDVAAETLPDLTPEQVAEMKALIKEAEELVEKKRKELE
B6: traf2_out_6_3_2516 (protein)
chain: MEESIRKDAETVLENMGITTAEQLKRLVKAEVNAVKKLVSRKDVDEADLAGAESVLNLTRAMVEVAYEKLPDLTEEQKKEMLALIKEAEELVKKKRKELE
B7: traf2_out_18_3_1943 (protein)
chain: KEEELKKISEEIDKIIDEVTARAREELDRLLAEHPELAAEAEALRADLDAGAGPFGILDELARLWERAGAADEAAAARAFLREKRKKLQELVDKYEELRK
B8: traf2_out_13_95_1132 (protein)
chain: SAETAKKIMEIADKMLDEILAILEELLKKAEAAGVGVEEIQKAIHLAEHHSVNEAIHLLRELAKKHPEFKAELEAAIAKIEAIREKAGREVAKILKEAAE
B9: traf2_out_1_27_1022 (protein)
chain: SDEEFTRLIRETDRKIAEVDLEEQKKVVKEALKEAAKWGLGDARMLARTLVASQNDEERQEAIKEASLEAFKELGAPEEVIEELERVFNSIIERKKKVLA
B10: traf2_out_18_167_1872 (protein)
chain: SAELKKKREELTDELVRYSTIRRALLLILEALKRSREEARRLLEEYVEKYPDSEVLREALEVFETKSDEEFRKFLEEKAEELQKEANEKYKELEELEKEE
B11: traf2_out_11_155_669 (protein)
chain: EEKQKLNNELVNELTKVSDELKEKVIKILKEAAEKHPEHKEEIEKVIESSKTLSGTSFARKAAQLFKELGLEEEAKKVEELLEEAQKKMNEIYKKYEKKL
B12: traf2_out_17_178_1674 (protein)
chain: DKAAKRAEISALTDELIDLTEDTGTKLLALAEAEGTLTPEELALLRAALRSSSANTLLAVAEKLAPKLKTKAEAEALLKDFKEKKKELSKKIAEAYKEYE
B13: traf2_out_14_149_1231 (protein)
chain: SEEAKLLAAAAELTEKIAKTLEEVLKLLKEGKLEEAKKLLKESIEELEKESKKKGVTPSQLFQLEDLLELLEKDPEAAKKFAEEALARAKENADTLKEMA
B14: traf2_out_11_169_779 (protein)
chain: EEAEKNRKINDFALELNDKAKEKLKEEALKLAKEAGLDEEEIKKIFEENKNKSLSAVAAALIKYFESKGKEEEAAKVLEKYEELKDEINKKSSEFIKSLE
B15: traf2_out_1_158_912 (protein)
chain: DTKKKLMLSSVELVVKDAVESARENGDEETAKAIEELGEKIIELVKKLAIEEGKSVEEVIEEIDKLAAEFKAKADPETAAAIERLTRRVKSALRQVEKLM
B16: traf2_out_18_5_1953 (protein)
chain: SREEELKEALKSAERILSKKPEIEAEAKKLGVEELYKKAVEDFTRALENGEDLAKISTKHAEELAKKIGDPEKAEDLTYEIRRYVSAEYAKEVLEEMLKA
B17: traf2_out_20_8_2269 (protein)
chain: MSMEEKLARAADLILDAKDLVRAVIREVLADERAPAIAAEAAAAISVSVSADDTDADILLRIRERATEALTRLAERTGDPRLEEARARVAAALDAAAAAA
B18: traf2_out_6_156_2453 (protein)
chain: AAEAILERTEKEIEEGIKALAAAPEERKIAEINRIAGAFYRGLQALRAAGASLEELRAAAERLLETAEKKAKEAGLDERTRNLLLASLRAVADVALAAAA
B19: traf2_out_17_162_1558 (protein)
chain: SEIEKRWEKLKEELKELEKRVEALEKRLERLAELTPEEIRDLLVEASEVKRRALELAEEAEKLKEKIGEEEAQKLIDEANEIAERAQRIANTLYKALEKK
B20: traf2_out_18_167_1847 (protein)
chain: EEEIRKRREELSDRLVELSEVKRAARLALQALETDPSKVPAALAALREKAASIPELQPLVDAAEAALAAGDREGLRATLEKLIEKAQKLMNEVLKEYEAL
B21: traf2_out_6_156_2450 (protein)
chain: MIEEIFEKAVKEIEELIKKLAAAPESKKIAYINKIAGTFYKALQELRESGASLEEIEEFVERLLKKAEELANEAGLDEDTKNLLLSTLSAVGEVAIANAK
B22: traf2_out_17_162_1507 (protein)
chain: SPLEELRRRIEEELEELRRELERLEKKMENLKSMSKEELSDLLVEASEAKARALRLAELVREHREELGEEEAERLIREAEEIAERLQRIANEAYKELLKK
B23: traf2_out_3_89_2301 (protein)
chain: AAAEAAKIEAARARAERYARGFRKSARFVAKQMIADGMSLDTLRGVLEAARNALVEVFREELKEQGLSEETIEELVKELTEELEKIVEEILEEAEKKRAE
B24: traf2_out_13_95_1141 (protein)
chain: SAEVAAKINAIADRLLAEKDAILDELEAQLKAAGLLTPELRAALEAAKRSSISTAIHRLRELAERYPEARAALEAAIARLEALRREAGREVAEILKEEKE
B25: traf2_out_20_3_2084 (protein)
chain: KELEEEYKKHLEKAEKLLKEAAKLADPETAKKLEELIKRLKKSEELPYSDRLVVLSEVRREVLLLAQEAKAAGNEELAKILEEAAEEINRAMNLLMKMIE
B26: traf2_out_3_77_2274 (protein)
chain: SMKKEEIREKLDEATTLAIASLAVNAINNPEKAEEFREMARIVHRARAIAKEKGKEEELLPLIEEAKEAADKLNEGDESALEKLKEIVKKIGELAEKWEK
B27: traf2_out_17_60_1763 (protein)
chain: GPEEEKEELKREARRAIEEARRLVEEVRAKLAAGTLTASEAMDWLVELTEKRRELERLLEEAEKKGEEMEELKRELERAIEEVRRTMNEVGKHLLELLEA
B28: traf2_out_20_3_2204 (protein)
chain: SELEEELEKRLDAAEKLLKEAQKLADPETAKTLDALIARLKASRELSYDDRLVTLSAIRAEVLALAQAAKAAGNAELAAVLEAAADELQKAMNLVYKIIE
B29: traf2_out_17_162_1540 (protein)
chain: SETEEELRRLREELEELEEELRRLEEISKNLETLSKEELTDLLVEASELRRRALELAERLRRLEEETGSEEARRLRERAEEIAERLQRIANEIYKELEKK

Molecular target: T1, TRAF2, Q12933
Test: median log2 fold change of GCK-ALFA target abundance (FLAG IP / Myc IP barcode read proportion) (log2 ratio); each designed protein is fused to an ALFA-tag nanobody in HEK293 cells to bring the named protein to FLAG-tagged glucokinase (GCK); Myc marks an untargeted standard; higher = target protein stabilised (more abundant)
Details: target protein: 3xFLAG-MCP-GCK-ALFA reporter; HEK293 landing pad (RPLP)
Description: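 LABEL-seq trans screen in HEK293 landing-pad cells. Each de novo designed 100-aa effector handle, binding the indicated effector (E3 ligase, DUB or autophagy protein), is fused to a constant NbALFA target handle and induced with 2 ug/mL doxycycline. A FLAG-MCP-GCK-ALFA target and a Myc-MCP standard reporter were transfected, and after 48 h circRNA barcodes were recovered by anti-FLAG and anti-Myc IP and sequenced. The value is the median across barcodes (at least 3 per design) of log2(FLAG/Myc read-proportion ratio), with the two transfection replicates pooled. Negative values mean degradation and positive values mean stabilisation of the target.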

Row | Binder | median log2 fold change
1 | B1 | 0.261
2 | B2 | -0.138
3 | B3 | 0.204
4 | B4 | 0.469
5 | B5 | -0.989
6 | B6 | -0.56
7 | B7 | 0.0947
8 | B8 | -0.315
9 | B9 | 0.214
10 | B10 | 0.106
11 | B11 | 0.305
12 | B12 | 0.0887
13 | B13 | 0.24
14 | B14 | 0.368
15 | B15 | 0.0872
16 | B16 | -0.0294
17 | B17 | 0.0236
18 | B18 | -0.00113
19 | B19 | 0.297
20 | B20 | 0.224
21 | B21 | 0.00905
22 | B22 | 0.373
23 | B23 | -0.974
24 | B24 | -0.98
25 | B25 | 0.118
26 | B26 | 0.354
27 | B27 | -0.0301
28 | B28 | -0.756
29 | B29 | 0.402

Source: the supplement of paper PMC12632987
